This note sets out measurements from ChEMBL document CHEMBL1961873, “Compounds: GSK PKIS; Assays: Nanosyn kinase panel” (2012).

Test [1] has as its target Ribosomal protein S6 kinase alpha-6 (Homo sapiens) (UniProt Q9UK32). Particulars: at 1 µM.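 Also: each value is a mean inhibition of RSK4 from a GSK PKIS panel screen.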
For test [2], the target named is T1, Serine/threonine-protein kinase Sgk1 (Homo sapiens) (UniProt O00141).
T1 sequence (whole entry): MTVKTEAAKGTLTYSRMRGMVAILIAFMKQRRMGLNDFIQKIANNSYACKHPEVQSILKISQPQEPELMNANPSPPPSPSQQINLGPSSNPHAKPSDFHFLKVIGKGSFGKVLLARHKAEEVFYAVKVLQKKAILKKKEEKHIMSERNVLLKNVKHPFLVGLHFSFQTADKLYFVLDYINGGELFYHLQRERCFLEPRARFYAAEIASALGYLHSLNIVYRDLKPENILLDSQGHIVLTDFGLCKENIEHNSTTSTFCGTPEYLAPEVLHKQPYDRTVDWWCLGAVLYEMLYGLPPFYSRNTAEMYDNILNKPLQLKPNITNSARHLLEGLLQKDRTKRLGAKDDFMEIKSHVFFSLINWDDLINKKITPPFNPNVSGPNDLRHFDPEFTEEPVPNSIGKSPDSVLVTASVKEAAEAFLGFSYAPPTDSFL
Particulars: at 0.1 µM.

Test [3] has as its target T1, Serine/threonine-protein kinase Sgk1 (Homo sapiens). Particulars: at 1 µM.
Test [4] deals with T2, Serine/threonine-protein kinase Sgk2 (Homo sapiens) (UniProt Q9HBY8).
T2 sequence (whole entry): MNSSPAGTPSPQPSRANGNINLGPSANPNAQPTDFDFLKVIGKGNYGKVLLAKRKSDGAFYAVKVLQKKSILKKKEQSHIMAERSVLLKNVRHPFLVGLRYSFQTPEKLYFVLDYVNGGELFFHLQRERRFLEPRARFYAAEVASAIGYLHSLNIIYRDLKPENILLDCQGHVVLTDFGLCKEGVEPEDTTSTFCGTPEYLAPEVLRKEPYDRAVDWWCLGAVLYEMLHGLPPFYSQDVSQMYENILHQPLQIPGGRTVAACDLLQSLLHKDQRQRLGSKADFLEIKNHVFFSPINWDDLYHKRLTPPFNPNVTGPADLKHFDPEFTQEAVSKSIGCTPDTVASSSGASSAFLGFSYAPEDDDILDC
Particulars: at 0.1 µM.

For test [5], the target named is T2, Serine/threonine-protein kinase Sgk2 (Homo sapiens). Particulars: at 1 µM.
Test [6] addresses T3, Serine/threonine-protein kinase Sgk3 (Homo sapiens) (UniProt Q96BR1).
T3 sequence (whole entry): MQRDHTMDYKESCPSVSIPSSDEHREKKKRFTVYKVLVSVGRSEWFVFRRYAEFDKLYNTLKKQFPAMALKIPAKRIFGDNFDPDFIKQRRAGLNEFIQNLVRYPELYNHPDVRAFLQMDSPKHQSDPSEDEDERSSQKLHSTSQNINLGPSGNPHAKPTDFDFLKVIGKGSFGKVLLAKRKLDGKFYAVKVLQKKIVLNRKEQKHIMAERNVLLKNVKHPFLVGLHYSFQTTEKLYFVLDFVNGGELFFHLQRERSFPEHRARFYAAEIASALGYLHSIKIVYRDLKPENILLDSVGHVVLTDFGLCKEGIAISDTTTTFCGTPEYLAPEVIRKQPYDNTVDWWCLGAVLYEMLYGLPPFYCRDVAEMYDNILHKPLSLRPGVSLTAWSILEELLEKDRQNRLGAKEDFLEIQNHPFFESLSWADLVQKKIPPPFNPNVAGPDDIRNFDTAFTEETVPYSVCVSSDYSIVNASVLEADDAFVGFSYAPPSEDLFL
Particulars: at 0.1 µM.

Test [7] has as its target T3, Serine/threonine-protein kinase Sgk3 (Homo sapiens). Particulars: at 1 µM.
The target of test [8] is 5'-AMP-activated protein kinase catalytic subunit alpha-1 (Homo sapiens) (UniProt Q13131). Particulars: at 0.1 µM.
The target is the same in test [9]. Particulars: at 1 µM.
Test [10] concerns the target 5'-AMP-activated protein kinase catalytic subunit alpha-2 (Homo sapiens) (UniProt P54646). Particulars: at 0.1 µM.
For test [11] the target is unchanged. Particulars: at 1 µM.
In test [12] the target is T4, NUAK family SNF1-like kinase 1 (Homo sapiens) (UniProt O60285).
T4 sequence (whole entry): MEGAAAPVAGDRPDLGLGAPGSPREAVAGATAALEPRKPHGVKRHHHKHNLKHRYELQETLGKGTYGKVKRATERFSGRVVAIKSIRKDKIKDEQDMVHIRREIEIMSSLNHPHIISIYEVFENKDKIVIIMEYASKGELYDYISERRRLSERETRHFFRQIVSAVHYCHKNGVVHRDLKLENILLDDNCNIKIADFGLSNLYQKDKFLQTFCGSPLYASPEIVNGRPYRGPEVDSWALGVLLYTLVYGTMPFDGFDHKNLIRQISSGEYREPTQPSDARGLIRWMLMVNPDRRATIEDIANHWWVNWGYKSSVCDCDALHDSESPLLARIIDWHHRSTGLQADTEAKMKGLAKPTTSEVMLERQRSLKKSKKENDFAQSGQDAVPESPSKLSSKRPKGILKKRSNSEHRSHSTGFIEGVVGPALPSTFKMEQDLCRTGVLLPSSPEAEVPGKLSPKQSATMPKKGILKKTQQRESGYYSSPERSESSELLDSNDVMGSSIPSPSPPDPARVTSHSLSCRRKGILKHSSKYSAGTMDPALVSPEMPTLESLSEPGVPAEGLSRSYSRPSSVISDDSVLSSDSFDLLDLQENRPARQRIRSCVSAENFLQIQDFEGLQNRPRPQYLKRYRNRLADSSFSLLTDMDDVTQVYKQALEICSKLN
Particulars: at 0.1 µM.

Test [13] deals with T4, NUAK family SNF1-like kinase 1 (Homo sapiens). Particulars: at 1 µM.
In test [14] the target is T5, Serine/threonine-protein kinase BRSK1 (Homo sapiens) (UniProt Q8TDC3).
T5 sequence (whole entry): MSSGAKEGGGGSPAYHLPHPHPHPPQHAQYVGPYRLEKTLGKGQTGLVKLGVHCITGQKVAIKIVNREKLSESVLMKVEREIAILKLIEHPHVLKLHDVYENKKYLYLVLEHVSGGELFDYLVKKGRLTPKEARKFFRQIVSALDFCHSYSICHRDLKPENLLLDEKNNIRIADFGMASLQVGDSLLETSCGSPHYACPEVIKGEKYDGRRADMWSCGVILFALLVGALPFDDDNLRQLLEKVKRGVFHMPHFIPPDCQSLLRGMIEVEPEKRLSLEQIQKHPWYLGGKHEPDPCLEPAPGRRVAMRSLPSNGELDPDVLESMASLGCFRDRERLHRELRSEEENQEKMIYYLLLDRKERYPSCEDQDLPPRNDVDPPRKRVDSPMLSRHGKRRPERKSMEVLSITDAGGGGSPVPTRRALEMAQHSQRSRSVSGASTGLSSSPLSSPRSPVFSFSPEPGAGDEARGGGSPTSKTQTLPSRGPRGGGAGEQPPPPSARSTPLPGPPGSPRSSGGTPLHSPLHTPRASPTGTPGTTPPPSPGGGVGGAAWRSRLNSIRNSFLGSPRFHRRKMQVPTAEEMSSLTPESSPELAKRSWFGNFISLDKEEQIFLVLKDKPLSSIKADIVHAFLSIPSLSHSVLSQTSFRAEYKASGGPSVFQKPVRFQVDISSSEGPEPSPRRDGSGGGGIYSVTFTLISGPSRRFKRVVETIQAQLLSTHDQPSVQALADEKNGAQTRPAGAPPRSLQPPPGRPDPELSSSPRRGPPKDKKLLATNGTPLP
Particulars: at 0.1 µM.

Test [15] deals with T5, Serine/threonine-protein kinase BRSK1 (Homo sapiens). Particulars: at 1 µM.
The target of test [16] is T6, Serine/threonine-protein kinase BRSK2 (Homo sapiens) (UniProt Q8IWQ3).
T6 sequence (whole entry): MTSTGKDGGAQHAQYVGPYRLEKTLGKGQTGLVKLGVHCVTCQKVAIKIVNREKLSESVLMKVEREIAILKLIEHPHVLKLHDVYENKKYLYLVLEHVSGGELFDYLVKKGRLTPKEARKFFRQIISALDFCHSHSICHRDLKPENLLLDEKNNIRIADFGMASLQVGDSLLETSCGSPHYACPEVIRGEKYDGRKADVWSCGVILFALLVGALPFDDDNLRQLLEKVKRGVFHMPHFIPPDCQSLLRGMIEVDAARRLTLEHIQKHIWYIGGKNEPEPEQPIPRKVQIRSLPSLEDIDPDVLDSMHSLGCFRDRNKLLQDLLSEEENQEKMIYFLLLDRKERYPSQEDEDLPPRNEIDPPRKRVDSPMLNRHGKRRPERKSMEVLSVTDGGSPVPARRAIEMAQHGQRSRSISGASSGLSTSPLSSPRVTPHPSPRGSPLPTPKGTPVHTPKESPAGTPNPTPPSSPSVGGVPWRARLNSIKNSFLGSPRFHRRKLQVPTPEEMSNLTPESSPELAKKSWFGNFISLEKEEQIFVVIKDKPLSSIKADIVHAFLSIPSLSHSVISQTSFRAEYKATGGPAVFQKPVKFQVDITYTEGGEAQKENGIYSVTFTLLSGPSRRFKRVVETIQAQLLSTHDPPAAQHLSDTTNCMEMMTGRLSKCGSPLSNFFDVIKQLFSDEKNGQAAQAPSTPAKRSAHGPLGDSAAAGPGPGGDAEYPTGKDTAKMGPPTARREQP
Particulars: at 0.1 µM.

Test [17] deals with T6, Serine/threonine-protein kinase BRSK2 (Homo sapiens). Particulars: at 1 µM.
For test [18], the target named is Calcium/calmodulin-dependent protein kinase type 1D (Homo sapiens) (UniProt Q8IU85). Particulars: at 0.1 µM.
For test [19] the target is unchanged. Particulars: at 1 µM.
Test [20] has as its target Calcium/calmodulin-dependent protein kinase type II subunit alpha (Homo sapiens) (UniProt Q9UQM7). Particulars: at 0.1 µM.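 Also: reported values are averages (mean inhibition of CAMK2A).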

Chain of Calcium/calmodulin-dependent protein kinase type 1D (Homo sapiens) (Q8IU85 whole entry, looked up): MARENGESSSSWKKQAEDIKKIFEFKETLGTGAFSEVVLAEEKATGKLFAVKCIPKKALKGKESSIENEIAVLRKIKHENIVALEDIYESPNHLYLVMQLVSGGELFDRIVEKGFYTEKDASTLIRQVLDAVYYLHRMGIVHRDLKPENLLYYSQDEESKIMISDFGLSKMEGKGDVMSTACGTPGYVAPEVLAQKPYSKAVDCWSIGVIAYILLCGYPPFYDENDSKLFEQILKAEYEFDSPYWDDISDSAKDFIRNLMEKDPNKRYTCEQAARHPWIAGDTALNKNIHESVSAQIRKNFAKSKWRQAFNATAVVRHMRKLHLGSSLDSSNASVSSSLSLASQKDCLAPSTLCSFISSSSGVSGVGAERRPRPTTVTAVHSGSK
Chain of 5'-AMP-activated protein kinase catalytic subunit alpha-2 (Homo sapiens) (P54646 whole entry, looked up): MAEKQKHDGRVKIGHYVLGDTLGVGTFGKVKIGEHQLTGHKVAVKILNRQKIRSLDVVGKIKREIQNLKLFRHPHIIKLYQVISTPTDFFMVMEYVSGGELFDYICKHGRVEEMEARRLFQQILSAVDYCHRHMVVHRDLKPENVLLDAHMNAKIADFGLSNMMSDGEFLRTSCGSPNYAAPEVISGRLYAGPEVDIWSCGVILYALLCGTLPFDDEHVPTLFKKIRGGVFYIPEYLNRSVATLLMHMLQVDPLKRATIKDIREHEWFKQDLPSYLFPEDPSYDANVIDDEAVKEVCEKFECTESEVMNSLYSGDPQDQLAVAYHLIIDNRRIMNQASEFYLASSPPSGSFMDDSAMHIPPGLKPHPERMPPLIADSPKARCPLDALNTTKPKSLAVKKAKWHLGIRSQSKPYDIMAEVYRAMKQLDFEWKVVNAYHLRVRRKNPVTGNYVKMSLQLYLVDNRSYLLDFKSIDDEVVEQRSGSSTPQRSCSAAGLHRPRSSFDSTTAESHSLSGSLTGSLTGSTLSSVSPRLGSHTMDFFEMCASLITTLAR
Chain of Calcium/calmodulin-dependent protein kinase type II subunit alpha (Homo sapiens) (Q9UQM7 whole entry): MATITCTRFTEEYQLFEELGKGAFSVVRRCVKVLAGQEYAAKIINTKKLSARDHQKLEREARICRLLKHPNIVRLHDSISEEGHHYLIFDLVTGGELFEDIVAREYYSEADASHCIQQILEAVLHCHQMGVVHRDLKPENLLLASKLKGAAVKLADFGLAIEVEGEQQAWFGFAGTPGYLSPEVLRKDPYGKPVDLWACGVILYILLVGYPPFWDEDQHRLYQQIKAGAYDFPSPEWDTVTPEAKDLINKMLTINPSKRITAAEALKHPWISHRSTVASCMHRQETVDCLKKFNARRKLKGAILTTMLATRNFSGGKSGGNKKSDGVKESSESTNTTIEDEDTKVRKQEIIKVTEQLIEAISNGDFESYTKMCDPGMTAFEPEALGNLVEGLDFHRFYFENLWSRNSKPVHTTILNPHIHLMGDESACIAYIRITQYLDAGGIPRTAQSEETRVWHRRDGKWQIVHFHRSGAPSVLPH
Chain of Ribosomal protein S6 kinase alpha-6 (Homo sapiens) (Q9UK32 whole entry): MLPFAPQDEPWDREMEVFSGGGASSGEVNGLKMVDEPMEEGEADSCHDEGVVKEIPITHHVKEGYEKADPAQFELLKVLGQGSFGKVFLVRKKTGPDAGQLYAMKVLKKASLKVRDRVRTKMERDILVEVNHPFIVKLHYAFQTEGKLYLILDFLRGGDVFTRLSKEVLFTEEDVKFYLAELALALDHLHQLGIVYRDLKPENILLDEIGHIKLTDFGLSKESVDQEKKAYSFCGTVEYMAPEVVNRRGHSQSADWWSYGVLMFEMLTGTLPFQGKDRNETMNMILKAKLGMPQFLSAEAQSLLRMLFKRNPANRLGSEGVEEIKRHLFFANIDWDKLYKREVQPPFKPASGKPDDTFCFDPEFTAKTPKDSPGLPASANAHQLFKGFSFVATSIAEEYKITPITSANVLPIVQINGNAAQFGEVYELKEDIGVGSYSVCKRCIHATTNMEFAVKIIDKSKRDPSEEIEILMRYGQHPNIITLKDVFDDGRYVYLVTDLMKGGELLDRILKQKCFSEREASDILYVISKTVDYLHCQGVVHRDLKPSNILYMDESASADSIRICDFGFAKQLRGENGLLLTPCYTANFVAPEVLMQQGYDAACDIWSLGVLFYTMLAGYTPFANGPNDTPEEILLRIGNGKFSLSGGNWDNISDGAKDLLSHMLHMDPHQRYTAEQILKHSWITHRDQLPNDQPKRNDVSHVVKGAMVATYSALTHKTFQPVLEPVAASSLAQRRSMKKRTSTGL
Chain of 5'-AMP-activated protein kinase catalytic subunit alpha-1 (Homo sapiens) (Q13131 whole entry, looked up): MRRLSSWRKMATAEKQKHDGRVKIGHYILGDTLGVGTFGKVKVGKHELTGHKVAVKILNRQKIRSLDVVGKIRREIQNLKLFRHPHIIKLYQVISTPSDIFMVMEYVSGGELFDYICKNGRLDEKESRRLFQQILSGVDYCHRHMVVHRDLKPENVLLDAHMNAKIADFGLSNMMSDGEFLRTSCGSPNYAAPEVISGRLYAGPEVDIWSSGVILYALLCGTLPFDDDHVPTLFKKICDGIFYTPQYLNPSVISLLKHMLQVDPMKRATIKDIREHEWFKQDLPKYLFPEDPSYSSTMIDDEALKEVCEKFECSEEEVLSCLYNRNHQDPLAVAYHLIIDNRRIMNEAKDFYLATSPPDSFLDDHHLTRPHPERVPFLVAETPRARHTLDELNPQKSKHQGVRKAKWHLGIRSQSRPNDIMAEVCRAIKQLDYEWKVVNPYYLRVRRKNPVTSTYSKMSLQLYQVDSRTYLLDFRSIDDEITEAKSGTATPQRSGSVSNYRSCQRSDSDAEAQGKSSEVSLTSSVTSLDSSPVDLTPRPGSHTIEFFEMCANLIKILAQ

Regarding `CCn1c(-c2nonc2N)nc2c(C#CC(C)(C)O)ncc(OC[C@@H]3CCCN3)c21`, the inhibition (in general, the relative decrease from the control value, in per cent) in test [1] was determined as 8.09%; in test [2], 1.28%; in test [3] it was 2.09%; in test [4] it was 3.27%; in test [5], 2.29%; in test [6], 12.7%. The inhibition in [7] is 47.4%; in [8], 6%; in [9], 39.3%; in test [10] it was 0.91%; in test [11], 4.25%; in [12] it was 6.58%. Further, the inhibition is 34.4% in [13]; -0.75% in test [14]; 1.83% in test [15]; 0.98% in test [16]; 1.11% in test [17]; 0.27% in test [18]. For the same compound, the inhibition in test [19] was 0.84%; in [20] it was 1.28%.
With `Nc1nonc1-c1nc2cnccc2n1C1CCCCC1`, the inhibition in test [1] worked out at 30.9%; in [2], 1.2%; in [3], 13.2%; in [4], 5.9%; in test [5], 40.5%; in [6], 7.01%. The inhibition was 41.7% in [7]; 0.66% in test [8]; 5.36% in test [9]; -0.2% in test [10]; 3.46% in test [11]; 0.83% in [12]. Further, the inhibition in test [13] is 6.7%; in test [14], -0.55%; in test [15], 4.25%; in test [16], 0.61%; in [17], 6.14%; in [18] it was 0.69%. Besides, the inhibition in test [19] is 1.22%; in test [20], -2.67%.
`COc1cccc(COc2cc(-n3cnc4ccccc43)sc2C(N)=O)c1`: the inhibition in test [1] is 2.04%; in test [2], 3.04%; in test [3], 0.63%; in test [4] it was -0.02%; in test [5] it was -0.45%; in test [6], -1.95%. Further, the inhibition in test [7] was -0.21%; in test [8], 0.92%; in test [9], 2.35%; in test [10], -0.66%; in test [11], 1.39%; in test [12], -2.73%. Besides, the inhibition was 8.04% in [13]; -0.43% in [14]; 5.63% in test [15]; 0.26% in [16]; 4.17% in test [17]; 0.91% in test [18]. In addition, the values for the inhibition in test [19] and in [20] were 0.38% and 0.37%, respectively.
